Laboratory results taken from PubChem BioAssay (NCATS).
Results filed as inconclusive are left out. The source made the active and inactive calls. Unless noted, calls come from the whole dose curve; as a rule, active = well fitted curve in either direction with a large enough effect (not every such curve was filed as active); inconclusive = small, poorly fitted or top-dose-only effect, or another doubt; inactive = flat fitted curve, though single readings scatter.

Key:
[1] = AP1 Signaling Pathway (AID 357); conditions: ME-180 AP-1-bla reporter, EGF-induced, beta-lactamase ratio, 5 h; at 17.2 µM (top of the series) unless noted;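 note: ME-180 reporter cells stimulated with EGF at its EC50 level; % is set by controls: 0 for no effect and ±100 for the full control effect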
Summary of the method: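 First, ME-180 AP-1-bla cells were cultured overnight at 37 °C in low-serum Opti-MEM. Next, titrated compounds with EC50 EGF were incubated 5 hours. Finally, CCF4 was added for 2.5 hours and the 460/530 nm ratio recorded.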

[2] = NFAT Signaling Pathway (AID 444); conditions: Jurkat NFAT-bla M1, carbachol, beta-lactamase ratio, 5 h; at 17.2 µM (top of the series) unless noted;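 note: carbachol stimulus at about its EC50 of 1 µM final; % is set by controls: 0 for no effect and ±100 for the full control effect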
Summary of the method: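 Jurkat cells with NFAT-driven β-lactamase reporter and co-expressed M1 receptor, stimulated with carbachol (final 1 uM, ~EC50), compound titration, 5 h at 37 °C. CCF4 loaded 1 h at RT; 460/530 nm ratio gave %activity and AC50.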

[3] = Stat Signaling Pathway (AID 446);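 note: ME-180 cervical cancer cells given 40 pM IL-6 alongside compound; SIE-controlled beta-lactamase reporter measured as 460/530 nm FRET emission ratio; % is set by controls: 0 for no effect and ±100 for the full control effect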
Summary of the method: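 Emission at 460 and 530 nm (excitation 405 nm) reports SIE-controlled beta-lactamase in ME-180 cells. Cells received compound with 40 pM IL-6 for 5 hrs at 37 C; data scaled between 300 pM IL-6 and 125 nM JAK-inhibitor controls.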

[4] = target: Glucocorticoid receptor (Homo sapiens) (UniProt P04150); experiment: GR-GFP Redistribution (AID 450;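 active = compounds whose dose series gives a full or clear partial fitted curve of increased nuclear translocation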; note: potency is the fitted concentration of half-maximal effect); conditions: U2OS GR-GFP nuclear translocation, laser cytometry, 2 h
Sequence of Glucocorticoid receptor (Homo sapiens) (P04150 whole entry, looked up, the tested form may be a part): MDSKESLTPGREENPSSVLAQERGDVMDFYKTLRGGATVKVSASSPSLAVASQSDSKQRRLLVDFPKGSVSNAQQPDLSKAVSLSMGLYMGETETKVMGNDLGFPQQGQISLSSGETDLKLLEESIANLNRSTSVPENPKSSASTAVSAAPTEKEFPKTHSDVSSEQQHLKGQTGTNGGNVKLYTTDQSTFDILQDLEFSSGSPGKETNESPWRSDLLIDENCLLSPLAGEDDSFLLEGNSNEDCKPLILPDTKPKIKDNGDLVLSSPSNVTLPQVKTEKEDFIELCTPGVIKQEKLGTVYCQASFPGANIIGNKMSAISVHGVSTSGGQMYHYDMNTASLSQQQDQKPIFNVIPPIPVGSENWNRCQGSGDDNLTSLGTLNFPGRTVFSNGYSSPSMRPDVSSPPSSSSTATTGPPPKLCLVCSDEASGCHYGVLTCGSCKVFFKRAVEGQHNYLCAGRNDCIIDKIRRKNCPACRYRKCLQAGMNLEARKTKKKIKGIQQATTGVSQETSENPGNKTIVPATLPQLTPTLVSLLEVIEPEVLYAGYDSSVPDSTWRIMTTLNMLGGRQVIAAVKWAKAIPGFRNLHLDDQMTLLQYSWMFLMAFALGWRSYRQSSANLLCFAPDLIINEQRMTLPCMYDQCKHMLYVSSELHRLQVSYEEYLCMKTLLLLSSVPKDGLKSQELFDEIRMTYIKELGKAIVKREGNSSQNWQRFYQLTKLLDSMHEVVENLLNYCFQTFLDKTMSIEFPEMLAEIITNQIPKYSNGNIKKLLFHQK

[5] = target: Mitogen-activated protein kinase 10 (Mus musculus) (UniProt Q61831); experiment: JNK3 AlphaScreen Assay (AID 530);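 note: kinase came from lysate of stimulated human HepG2 cells; signal reports phosphorylation of biotinylated GST-cJun 1-79 at Ser73 with 10 µM ATP; % is set by controls: 0 for no effect and ±100 for the full control effect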
Summary of the method: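 HepG2 lysate (IL-1b/TNFa pre-activated) + biotin-GST-cJun 1-79 + anti-pSer73 cJun; cpd titration, 15 min RT; ATP 10 uM start; Tris pH 7.6, MgCl2, DTT, vanadate; beads in EDTA buffer; AlphaScreen.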

[6] = target: 3',5'-cyclic-AMP phosphodiesterase 4B (Homo sapiens) (UniProt Q07343); experiment: qHTS Assay for Inhibitors of PDE-IV (AID 607; active = well fitted activation curve with a large enough effect in the main read-out, with a control signal flat, not every such curve was filed as active; note: % of control where 0% means no effect)
Sequence of 3',5'-cyclic-AMP phosphodiesterase 4B (Homo sapiens) (Q07343 whole entry, looked up): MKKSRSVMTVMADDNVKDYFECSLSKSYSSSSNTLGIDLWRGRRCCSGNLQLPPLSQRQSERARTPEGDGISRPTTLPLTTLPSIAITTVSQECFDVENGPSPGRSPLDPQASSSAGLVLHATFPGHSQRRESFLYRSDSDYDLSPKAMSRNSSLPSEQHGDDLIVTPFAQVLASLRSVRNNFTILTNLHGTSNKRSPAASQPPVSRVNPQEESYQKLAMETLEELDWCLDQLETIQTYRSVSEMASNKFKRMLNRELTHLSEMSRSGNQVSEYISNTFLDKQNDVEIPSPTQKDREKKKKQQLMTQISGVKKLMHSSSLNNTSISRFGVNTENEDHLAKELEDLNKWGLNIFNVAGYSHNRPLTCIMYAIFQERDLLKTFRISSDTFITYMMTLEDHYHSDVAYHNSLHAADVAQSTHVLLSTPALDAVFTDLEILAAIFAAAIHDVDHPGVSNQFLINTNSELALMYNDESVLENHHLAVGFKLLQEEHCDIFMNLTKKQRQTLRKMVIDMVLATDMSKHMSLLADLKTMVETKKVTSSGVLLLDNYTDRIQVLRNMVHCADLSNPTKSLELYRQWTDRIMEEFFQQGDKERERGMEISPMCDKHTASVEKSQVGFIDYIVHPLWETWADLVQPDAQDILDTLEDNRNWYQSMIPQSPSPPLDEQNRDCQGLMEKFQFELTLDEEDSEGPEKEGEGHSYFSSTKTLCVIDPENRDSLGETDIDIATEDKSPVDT
Summary of the method: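 The readout is membrane depolarisation from a cAMP-sensing CNG channel, detected with a potential dye at ex 535/em 590. Cells were HEK293-derived (endogenous PDE-IV) at 1000 cells/well, titrated up to 22.9 uM final.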

[7] = target: Guanine nucleotide-binding protein G(i) subunit alpha-1 (Homo sapiens) (UniProt P63096); experiment: qHTS Assay for Inhibitors of RGS12 GoLoco Motif Activity (Green Fluorophore) (AID 879; active = well fitted curve in the direction sought with a large enough effect; an effect the other way counts as inactive or inconclusive;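 note: 0% = labeled peptide with Gαi1 and full inhibition = labeled peptide alone without protein; negative values mean loss of peptide binding seen as reduced polarization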)
Sequence of Guanine nucleotide-binding protein G(i) subunit alpha-1 (Homo sapiens) (P63096 whole entry, looked up): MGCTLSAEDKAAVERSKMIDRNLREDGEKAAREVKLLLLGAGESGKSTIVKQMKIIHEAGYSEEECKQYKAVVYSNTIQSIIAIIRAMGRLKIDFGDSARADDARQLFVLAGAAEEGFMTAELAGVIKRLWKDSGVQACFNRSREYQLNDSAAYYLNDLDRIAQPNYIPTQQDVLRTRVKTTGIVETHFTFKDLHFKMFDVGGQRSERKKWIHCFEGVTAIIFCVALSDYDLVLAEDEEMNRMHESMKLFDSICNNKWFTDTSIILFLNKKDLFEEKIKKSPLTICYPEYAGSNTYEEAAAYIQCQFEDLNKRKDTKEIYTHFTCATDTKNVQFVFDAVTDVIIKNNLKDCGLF
Summary of the method: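 A drop in FITC polarization marked displacement of the FITC-tagged RGS12 GoLoco peptide (10 nM) from Gαi1 (50 nM). Compounds were incubated 10 min at room temperature in Tris pH 7.5 buffer containing 150 mM NaCl, 0.1 mM GDP and 0.05% NP40; unlabeled peptide titration served as control.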

[8] = qHTS Assay for Identification of Small Molecule Antagonists for NFkB Signaling Pathway (AID 895; active = well fitted inhibition curve with a large enough effect in the signal ratio, with a control signal flat, not every such curve was filed as active; the % refers to the signal ratio; note: % is set by controls: 0 for no effect and ±100 for the full control effect)
Summary of the method: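 ME-180 NFkB-bla cells (beta-lactamase under NFkB response element), plated overnight, treated with compound then 10 pM TNF alpha (about EC50) for 5 hrs at 37 C. LiveBLAzer FRET read at 460/530 nm emission, 405 nm excitation.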

[9] = target: Muscarinic acetylcholine receptor M1 (Rattus norvegicus) (UniProt P08482); experiment: qHTS Assay for Antagonists of Acetylcholine Muscarinic M1 Receptor: Measurement of IP-One Response (AID 944; active = well fitted curve in the direction sought with a large enough effect; an effect the other way counts as inactive or inconclusive; note: nearly all actives have a fitted effect of over 75% in size)
Sequence of Muscarinic acetylcholine receptor M1 (Rattus norvegicus) (P08482 whole entry, looked up): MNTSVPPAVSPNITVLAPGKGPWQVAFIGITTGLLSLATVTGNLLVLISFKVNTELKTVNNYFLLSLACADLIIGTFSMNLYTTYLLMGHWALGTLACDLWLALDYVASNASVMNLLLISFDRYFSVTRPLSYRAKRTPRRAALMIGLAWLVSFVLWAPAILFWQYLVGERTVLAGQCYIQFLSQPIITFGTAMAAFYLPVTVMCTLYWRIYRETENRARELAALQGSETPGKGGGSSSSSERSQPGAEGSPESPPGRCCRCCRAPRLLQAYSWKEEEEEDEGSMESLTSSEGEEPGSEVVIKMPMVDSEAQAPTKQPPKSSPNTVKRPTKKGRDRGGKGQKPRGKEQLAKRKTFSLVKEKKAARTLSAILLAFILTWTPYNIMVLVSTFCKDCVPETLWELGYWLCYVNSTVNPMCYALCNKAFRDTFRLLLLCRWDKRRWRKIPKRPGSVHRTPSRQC
Summary of the method: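 Antagonism was measured as loss of carbachol-driven (EC80) IP1 accumulation in CHO cells carrying rat M1, using a homogeneous IP-One TR-FRET kit read at 620 and 665 nm.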

[10] = target: Pyruvate kinase PKM (Homo sapiens) (UniProt P14618); experiment: qHTS Assay for Activators of Human Muscle Pyruvate Kinase (AID 954; active = well fitted curve in the direction sought with a large enough effect, not every such curve was filed as active;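 note: 0% = uninhibited enzyme and -100% = no enzyme or full thiadiazolimine inhibition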)
Sequence of Pyruvate kinase PKM (Homo sapiens) (P14618 whole entry, looked up): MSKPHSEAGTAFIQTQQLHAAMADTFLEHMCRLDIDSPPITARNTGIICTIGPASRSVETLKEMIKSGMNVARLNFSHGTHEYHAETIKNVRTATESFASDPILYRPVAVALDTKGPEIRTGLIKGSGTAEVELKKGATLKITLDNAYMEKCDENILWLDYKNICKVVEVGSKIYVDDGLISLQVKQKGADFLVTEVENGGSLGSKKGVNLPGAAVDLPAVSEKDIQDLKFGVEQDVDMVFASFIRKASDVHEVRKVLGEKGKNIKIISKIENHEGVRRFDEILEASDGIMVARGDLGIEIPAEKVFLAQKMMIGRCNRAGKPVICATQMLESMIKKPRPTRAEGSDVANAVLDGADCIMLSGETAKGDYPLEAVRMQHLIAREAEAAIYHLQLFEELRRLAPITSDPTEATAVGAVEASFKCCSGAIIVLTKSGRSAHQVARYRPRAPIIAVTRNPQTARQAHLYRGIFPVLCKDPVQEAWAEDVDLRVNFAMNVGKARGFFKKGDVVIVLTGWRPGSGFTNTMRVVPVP
Summary of the method: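 PKM2, human, >95% pure, 0.1 nM; PEP 0.5 mM (Km), ADP 0.1 mM; 50 mM imidazole pH 7.2, 50 mM KCl, 0.01% Tween 20, 0.05% BSA; 1 h RT; luciferase luminescence readout.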

[11] = target: Alpha-galactosidase (Coffea arabica) (UniProt Q42656); experiment: Counterscreen for Glucocerebrosidase Inhibitors: qHTS Assay for Coffee Bean alpha-Galactosidase at pH 4.5 (AID 957; active = well fitted curve in the direction sought with a large enough effect; an effect the other way counts as inactive or inconclusive;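 note: plate controls were enzyme alone for no effect and no enzyme for full effect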)
Sequence of Alpha-galactosidase (Coffea arabica) (Q42656 whole entry, looked up): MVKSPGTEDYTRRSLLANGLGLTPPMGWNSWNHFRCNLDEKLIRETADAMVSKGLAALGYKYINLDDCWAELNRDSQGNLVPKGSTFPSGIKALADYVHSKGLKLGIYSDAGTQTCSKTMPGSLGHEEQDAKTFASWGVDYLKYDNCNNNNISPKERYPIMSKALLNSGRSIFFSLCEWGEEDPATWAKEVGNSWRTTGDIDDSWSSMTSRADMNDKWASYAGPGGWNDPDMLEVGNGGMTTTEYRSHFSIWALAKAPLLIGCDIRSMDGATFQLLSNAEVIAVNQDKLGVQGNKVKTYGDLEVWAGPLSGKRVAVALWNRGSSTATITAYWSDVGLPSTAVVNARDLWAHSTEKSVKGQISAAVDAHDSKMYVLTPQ
Summary of the method: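 Quantitative HTS of compounds (0.7 nM to 77 uM) against coffee bean alpha-galactosidase at pH 4.5, measuring 4-methylumbelliferone fluorescence released from 80 uM substrate.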

[12] = target: Alpha-galactosidase A (Homo sapiens) (UniProt P06280); experiment: Counterscreen for Glucocerebrosidase Inhibitors: qHTS Assay for Human alpha-Galactosidase at pH 4.5 (AID 992; active = well fitted curve in the direction sought with a large enough effect; an effect the other way counts as inactive or inconclusive; note: 0% is about no effect)
Sequence of Alpha-galactosidase A (Homo sapiens) (P06280 whole entry, looked up): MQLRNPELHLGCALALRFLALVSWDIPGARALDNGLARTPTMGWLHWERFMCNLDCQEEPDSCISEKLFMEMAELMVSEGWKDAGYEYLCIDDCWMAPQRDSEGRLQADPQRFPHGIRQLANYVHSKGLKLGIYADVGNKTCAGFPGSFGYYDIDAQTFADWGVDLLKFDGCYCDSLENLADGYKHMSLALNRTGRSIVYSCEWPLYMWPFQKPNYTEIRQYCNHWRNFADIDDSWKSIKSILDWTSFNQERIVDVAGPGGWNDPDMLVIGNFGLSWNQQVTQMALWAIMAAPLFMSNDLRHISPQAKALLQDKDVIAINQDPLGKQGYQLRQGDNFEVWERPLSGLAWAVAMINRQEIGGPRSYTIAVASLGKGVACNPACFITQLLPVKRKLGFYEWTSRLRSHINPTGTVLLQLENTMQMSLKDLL
Summary of the method: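 Fluorogenic 4-MU alpha-D-galactoside (80 uM) hydrolysis, 2 nM enzyme, pH 4.5 citrate buffer + 0.005% Tween-20; 20 min RT; NaOH/glycine pH 10 stop; Ex365/Em440. Compounds titrated 0.7 nM–77 uM; Hill-equation AC50.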

[13] = target: alpha-glucosidase (Oryza sativa, rice) (UniProt Q653V4); experiment: Counterscreen for Glucocerebrosidase Inhibitors: qHTS Assay for Rice alpha-Glucosidase at pH 5.0 (AID 997; active = well fitted curve in the direction sought with a large enough effect; an effect the other way counts as inactive or inconclusive;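 note: 0% = full activity with enzyme and -100% = basal without enzyme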)
Summary of the method: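 Endpoint fluorogenic assay at pH 5.0: compounds (0.7 nM to 77 uM) titrated against 4 nM rice enzyme and 400 uM 4-MU-alpha-glucoside for 20 min at room temperature; NaOH/glycine stop, read ex 365/em 440 nm, Hill-fitted AC50.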

[14] = target: Alpha-galactosidase (Coffea arabica) (UniProt Q42656); experiment: Counterscreen for Glucocerebrosidase Inhibitors: qHTS Assay for Coffee Bean alpha-Galactosidase at pH 5.9 (AID 998; active = well fitted curve in the direction sought with a large enough effect; an effect the other way counts as inactive or inconclusive;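 note: plate controls were uninhibited enzyme for no effect and no-enzyme basal signal for full effect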)
Summary of the method: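 Enzyme 2 nM + cpd (0.7 nM–77 uM titration) + 4-MU-alpha-Gal 80 uM, pH 5.9 citrate/Tween-20, RT 20 min, NaOH/glycine stop pH 10, fluor 365/440. Normalized to no-enzyme and full-activity controls; Hill-fit AC50.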

[15] = target: Ubiquitin carboxyl-terminal hydrolase 1 (Homo sapiens) (UniProt O94782); experiment: Inhibitors of USP1/UAF1: Pilot qHTS (AID 504865; active = well fitted curve in the direction sought with a large enough effect; an effect the other way counts as inactive or inconclusive;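 note: rhodamine fluorescence freed from ubiquitin-rhodamine substrate followed over time; top concentration of the series differs between compounds; % is set by controls: 0 for no effect and ±100 for the full control effect; nearly all actives have a fitted effect of over 35% in size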)
Sequence of Ubiquitin carboxyl-terminal hydrolase 1 (Homo sapiens) (O94782 whole entry, looked up): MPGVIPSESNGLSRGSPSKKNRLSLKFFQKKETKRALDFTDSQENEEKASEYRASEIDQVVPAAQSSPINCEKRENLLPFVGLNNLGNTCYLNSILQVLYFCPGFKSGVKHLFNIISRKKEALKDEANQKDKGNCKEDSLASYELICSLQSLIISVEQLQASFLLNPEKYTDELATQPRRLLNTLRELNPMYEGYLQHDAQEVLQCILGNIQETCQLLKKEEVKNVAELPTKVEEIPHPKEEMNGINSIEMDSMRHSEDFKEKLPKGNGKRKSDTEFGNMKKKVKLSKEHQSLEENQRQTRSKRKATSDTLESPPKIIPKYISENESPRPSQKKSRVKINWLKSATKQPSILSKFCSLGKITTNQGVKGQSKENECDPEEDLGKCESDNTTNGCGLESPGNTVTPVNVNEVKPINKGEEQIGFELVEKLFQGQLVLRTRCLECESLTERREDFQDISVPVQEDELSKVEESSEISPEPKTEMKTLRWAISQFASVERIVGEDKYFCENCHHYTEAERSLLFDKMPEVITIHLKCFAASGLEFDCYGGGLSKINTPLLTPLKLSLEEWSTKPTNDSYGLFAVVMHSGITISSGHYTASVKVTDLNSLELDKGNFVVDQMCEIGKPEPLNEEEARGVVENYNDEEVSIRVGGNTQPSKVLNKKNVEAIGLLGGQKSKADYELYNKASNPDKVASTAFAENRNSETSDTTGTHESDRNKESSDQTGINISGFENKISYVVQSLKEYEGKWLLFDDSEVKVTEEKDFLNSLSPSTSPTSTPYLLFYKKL
Summary of the method: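 USP1/UAF1 complex at 1 nM preincubated 15 min at room temperature with compound, then Ub-Rho substrate added at 150 nM final. Fluorescence (480/540 nm) read kinetically in 50 mM HEPES pH 7.8, 0.5 mM EDTA, 1 mM TCEP, 0.1 mg/ml BSA, 0.01% Tween-20.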

[16] = qHTS Assay for Identification of Small Molecule Agonists for Hypoxia Response Element Signaling Pathway (AID 914; active = well fitted activation curve with a large enough effect in the signal ratio, with a control signal flat, not every such curve was filed as active; the % refers to the signal ratio; note: % of control where 0% means no effect); conditions: ME-180 (cervical carcinoma) HRE-bla reporter, beta-lactamase ratio, CoCl2, 17 h; activation: hits give high values
Summary of the method: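 HRE-bla ME-180 assay for agonist-like enhancement of an EC50 CoCl2 stimulus: 17 h at 37 degrees Celsius, CCF4 for 2.5 h, ratiometric 460/530 nm signal converted to %Activity and fitted to AC50.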

[17] = target: Glucocorticoid receptor (Homo sapiens) (UniProt P04150); experiment: GR-EFC Redistribution (AID 451; calls by dose curve; note: potency is the fitted concentration of half-maximal effect); conditions: CHO-K1 GR-EFC translocation, beta-gal luminescence, 2 h
Summary of the method: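 CHO-K1 cells expressing nuclear EA and GR-ED fragments of b-gal; compounds titrated up to 46 uM final, 2 h at 37 C. GR nuclear translocation read as complemented b-gal luminescence after 1 h RT detection.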

[18] = qHTS Assay for Identification of Small Molecule Agonists for Thrombopoietin (TPO) Signaling Pathway (AID 917; active = well fitted curve in the direction sought with a large enough effect; an effect the other way counts as inactive or inconclusive; note: % is set by controls: 0 for no effect and ±100 for the full control effect)
Summary of the method: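 Stimulation at the TPO EC50 (26 pM final) was used to detect activators. Ba/F3 mouse cells bearing human TPO receptor and a luciferase reporter under the Glycoprotein IIb promoter were exposed to compounds for 24 hrs at 37 C.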

[19] = target: Muscarinic acetylcholine receptor M1 (Rattus norvegicus) (UniProt P08482); experiment: qHTS Assay for Antagonists of Acetylcholine Muscarinic M1 Receptor: Kinetic Measurement of Intracellular Calcium Response (AID 943; active = well fitted curve in the direction sought with a large enough effect; an effect the other way counts as inactive or inconclusive;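 note: Fluo-4 calcium signal as peak divided by basal fluorescence over 4 min; nearly all actives have a fitted effect of over 75% in size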)
Summary of the method: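 Quantitative HTS in CHO-M1 (rat receptor) cells: 10 min compound exposure ahead of 100 nM carbachol, Fluo-4 fluorescence followed 4 min, value expressed as peak-to-basal ratio.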

[20] = target: Cytochrome P450 2D6 (Homo sapiens) (UniProt P10635); experiment: qHTS Assay for Inhibitors and Substrates of Cytochrome P450 2D6 (AID 891; active = well fitted curve in the direction sought with a large enough effect; an effect the other way counts as inactive or inconclusive; note: potency is the fitted concentration of half-maximal effect; nearly all actives have a fitted effect of over 60% in size)
Sequence of Cytochrome P450 2D6 (Homo sapiens) (P10635 whole entry, looked up): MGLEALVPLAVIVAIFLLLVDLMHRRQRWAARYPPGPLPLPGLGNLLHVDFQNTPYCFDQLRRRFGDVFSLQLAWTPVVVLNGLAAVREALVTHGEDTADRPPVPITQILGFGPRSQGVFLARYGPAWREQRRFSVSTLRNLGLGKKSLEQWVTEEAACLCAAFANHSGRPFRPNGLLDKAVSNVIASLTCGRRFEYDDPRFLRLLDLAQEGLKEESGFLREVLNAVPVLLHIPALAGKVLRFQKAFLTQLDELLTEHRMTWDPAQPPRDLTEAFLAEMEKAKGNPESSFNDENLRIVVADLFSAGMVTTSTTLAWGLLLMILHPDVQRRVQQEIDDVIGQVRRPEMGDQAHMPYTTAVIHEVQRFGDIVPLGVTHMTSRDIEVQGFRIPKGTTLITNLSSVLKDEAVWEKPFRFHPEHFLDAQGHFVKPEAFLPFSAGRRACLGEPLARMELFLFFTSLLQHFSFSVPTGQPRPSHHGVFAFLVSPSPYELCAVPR
Summary of the method: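 Luminescent read-out of luciferin formed by 5 nM human CYP2D6 demethylating 30 uM Luciferin-ME EGE (Km level) over 60 min at room temperature after NADPH regeneration addition. Data normalized to full inhibition by 1.43 uM quinidine.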

CNc1ccc2oc(C[C@@H]3O[C@@]4(CC[C@H]3C)O[C@@H]([C@@H](C)C(=O)c3ccc[nH]3)[C@@H](C)C[C@H]4C)nc2c1C(=O)O
active: activity change, negative = inhibition [2] 90.4% [activator] [at 38 µM]
inactive: activity change, negative = inhibition [1] 6.83% [at 38 µM] | outcome [3] | Potency [4] > 46 µM | outcome [5] | outcome [6]

Oc1ccc2c3c1O[C@@H]1[C@@H](O)CC[C@]4(O)[C@H](C2)N(CC2CCC2)CC[C@@]314
inactive: activity change, negative = inhibition [1] 2.34% [at 38 µM] | activity change, negative = inhibition [2] 2.45% [at 38 µM] | outcome [3] | Potency [4] > 46 µM | outcome [5] | outcome [6] | Potency [7] | Potency [8] | Potency [9] | outcome [10] | outcome [11] | outcome [12] | outcome [13] | outcome [14]

CC1(C)CC(=O)C(C=NCCN2CCN(C(=O)Cc3ccc(F)cc3)CC2)=C(O)C1
inactive: activity change, negative = inhibition [1] -0.912% | outcome [3] | Potency [4] > 20.6 µM

C[C@H]1C[C@@H](C)C(=O)[C@@H]([C@H](O)CC2CC(=O)NC(=O)C2)C1
active: activity change, negative = inhibition [1] -97.3% | activity change, negative = inhibition [2] -119%
inactive: outcome [5] | outcome [6] | Potency [15]

CCOC(=O)[C@@]1(C#N)[C@@H]2C=CC(C(N)=O)=CN2[C@@H](C(N)=O)[C@@H]1c1cccc(Cl)c1
inactive: activity change, negative = inhibition [1] -3.06% | outcome [3] | Potency [4] > 20.6 µM

CC(C)(C)c1ccc(O)c(C[N+](C)(C)C)c1
inactive: activity change, negative = inhibition [1] -0.0649% [at 7.69 µM] | activity change, negative = inhibition [2] -16.5% [at 7.69 µM] | outcome [3] | Potency [4] > 46 µM | activity change, negative = inhibition [5] -0.903% [at 11.4 µM] | outcome [6]

CC1=C(C(=O)OC(C)C)[C@]2(C(=O)N(CC(N)=O)c3ccccc32)C(C#N)=C(N)O1
inactive: activity change, negative = inhibition [1] 16.8% | activity change, negative = inhibition [2] -13.4% | outcome [3] | Potency [4] > 20.6 µM | activation [16] -4.16%

CC(C)n1cc2c3c(cccc31)[C@@H]1C[C@H](C(=O)O[C@@H](C)[C@H](C)O)CN(C)[C@H]1C2
inactive: activity change, negative = inhibition [1] 1.23% [at 38 µM] | activity change, negative = inhibition [2] -4.79% [at 38 µM] | Potency [4] > 46 µM | Potency [17] > 46 µM | outcome [5] | Potency [8] | outcome [18] | Potency [19] | outcome [10] | outcome [11] | outcome [12] | outcome [13] | outcome [14]

O=c1[nH]c(=O)n(CCc2ccccc2)c(O)c1C=NCCN1CCNCC1
inactive: activity change, negative = inhibition [1] 17.3% | outcome [3] | Potency [4] > 20.6 µM

COc1ccc2c(c1)[C@]13CCCC[C@@H]1[C@H](C2)N(C)CC3
inactive: activity change, negative = inhibition [1] 12% [at 38 µM] | activity change, negative = inhibition [2] -11.7% [at 38 µM] | outcome [3] | Potency [4] > 46 µM | outcome [6] | Potency [7] | outcome [10] | outcome [11] | outcome [12] | outcome [13] | outcome [14]
active: Potency [20] 2.51 µM
